PubChem BioAssay (EPA / NIEHS)
Results filed as inconclusive are left out. Activity calls are given as the source filed them. How the source made its calls, unless noted: active means hit-call score of the fitted dose curve at least 0.9, where 1 is the maximum; inconclusive means response in the unintended direction; inactive means score below 0.9.

Legend:
[1] = ATG_TGFb_CIS: Attagene CIS-FACTORIAL HepG2 Assay for human Transforming Growth Factor (TGF) (AID 2282967; active means hit-call score of the fitted dose curve at least 0.9, where 1 is the maximum; inactive means score below 0.9); details: HepG2 Attagene CIS TGFb reporter, mRNA transcription; actives raise or lower the signal
How it was run: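 Liver HepG2 line, cis-factorial reporter panel, 24 h dosing. Quantitation: RT-PCR products labeled with 6-FAM, cut with HpaI, resolved by capillary electrophoresis; DMSO-referenced bidirectional analysis.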

[2] = ATG_VDRE_CIS: Attagene CIS-FACTORIAL HepG2 Assay for human Vitamin D Receptor Element (VDRE) (AID 2282968; active means hit-call score of the fitted dose curve at least 0.9, where 1 is the maximum; inactive means score below 0.9); details: HepG2 VDRE cis-reporter transcription, actives raise or lower the signal
How it was run: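 Compounds were applied for 24 h to HepG2 cells transfected with promoter-regulated reporter units. Total RNA was reverse-transcribed, and reporter amplicons were fluorescently labelled and sized by capillary electrophoresis.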

[3] = target: Nuclear receptor subfamily 1 group I member 3 (Homo sapiens) (UniProt Q14994); assay: ATG_CAR_TRANS: Attagene TRANS-FACTORIAL HepG2 Assay for human Constitutive Androstane Receptor (CAR) (AID 2282969); details: HepG2 Attagene TRANS-FACTORIAL CAR reporter;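 further: activators raise reporter mRNA above DMSO so AC50 marks induction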
How it was run: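 Transiently transfected HepG2, multiplex TRANS reporters (CAR-Gal4 chimera driving GAL4-UAS reporter). 24 h dosing. Readout: reporter transcript by RT-PCR + capillary electrophoresis, fluorescence intensity; positive direction vs DMSO.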

[4] = target: X-box-binding protein 1 (Homo sapiens) (UniProt P17861); assay: ATG_Xbp1_CIS: Attagene CIS-FACTORIAL HepG2 Assay for human X-box Binding Protein 1 (XBP1) (AID 2282972; active means hit-call score of the fitted dose curve at least 0.9, where 1 is the maximum; inactive means score below 0.9); details: HepG2 XBP1 cis-element reporter, Attagene multiplex; actives raise or lower the signal
How it was run: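 Human hepatoma HepG2, cis-element reporter system, 24 h treatment; mRNA quantified by RT-PCR/CE fluorescence; fit relative to DMSO.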

[5] = ATG_GAL4_TRANS: Attagene TRANS-FACTORIAL HepG2 Assay for GAL4 (Internal Marker) (AID 2282976); details: HepG2 Attagene TRANS GAL4 internal marker reporter
How it was run: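 Fluorescence from capillary electrophoresis of labelled RT-PCR products quantifies reporter mRNA induction after 24 h dosing of HepG2 cells carrying transfected GAL4-UAS reporter transcription units. Vehicle DMSO serves as baseline.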

[6] = target: Glucocorticoid receptor (Homo sapiens) (UniProt P04150); assay: ATG_GR_TRANS: Attagene TRANS-FACTORIAL HepG2 Assay for human Glucocorticoid Receptor (GR) (AID 2282978); details: HepG2 Attagene TRANS GR reporter, mRNA transcription;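 further: activators score as hits since higher reporter transcript over DMSO is fitted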
How it was run: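 Transiently transfected HepG2 cells express chimeric NR-GAL4 proteins acting on GAL4-UAS reporter units. Compounds are applied for 24 h. mRNA induction over DMSO is measured by capillary electrophoresis.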

[7] = target: Oxysterols receptor LXR-beta (Homo sapiens) (UniProt P55055); assay: ATG_LXRb_TRANS: Attagene TRANS-FACTORIAL HepG2 Assay for human Liver X Receptor beta (LXRb) (AID 2282981); details: HepG2 Attagene TRANS GAL4-LXRb reporter, mRNA
How it was run: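 Multiplexed reporter assay, HepG2, 24 h dosing. Fluorescence of labelled RT-PCR products after capillary electrophoresis gives transcript level; positive fitting direction relative to DMSO.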

[8] = target: Estrogen receptor (Homo sapiens) (UniProt P03372); assay: ATG_ERa_TRANS: Attagene TRANS-FACTORIAL HepG2 Assay for human Estrogen Receptor alpha (ERa) (AID 2282970); details: HepG2 Attagene TRANS ERa GAL4 reporter, mRNA
How it was run: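 Transfected HepG2 cells carrying GAL4-UAS-driven reporter units were dosed for 24 hours. Total RNA was reverse-transcribed, reporter sequences PCR-amplified, FAM-labelled, HpaI-digested and resolved by capillary electrophoresis. Increases over DMSO control defined activity.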

[9] = ATG_M_19_TRANS: Attagene TRANS-FACTORIAL HepG2 Assay for M19 Transcription Factor (Internal Marker) (AID 2282974); details: HepG2 Attagene TRANS-FACTORIAL M19 internal marker reporter
How it was run: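 Multiplexed TRANS format: HepG2 liver cells bearing transient GAL4-UAS reporter units, chemical treatment 24 h, reporter transcripts quantified by RT-PCR plus capillary electrophoresis. DMSO defines baseline.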

[10] = target: Bile acid receptor (Homo sapiens) (UniProt Q96RI1); assay: ATG_FXR_TRANS: Attagene TRANS-FACTORIAL HepG2 Assay for Farnesoid X Receptor (FXR) (AID 2282979); details: HepG2 Attagene TRANS FXR-GAL4 reporter transcription;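 further: hits raise reporter mRNA above DMSO so AC50 marks FXR activation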
How it was run: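 Chimeric FXR-GAL4 activity in transiently transfected human HepG2 liver cells is scored as induction of reporter mRNA after 24 h of dosing. Detection uses RT-PCR with fluorescent labelling and capillary electrophoresis, with DMSO serving as baseline.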

Measured: AC50

Sequence of Nuclear receptor subfamily 1 group I member 3 (Homo sapiens) (Q14994 whole entry, looked up, the tested form may be a part): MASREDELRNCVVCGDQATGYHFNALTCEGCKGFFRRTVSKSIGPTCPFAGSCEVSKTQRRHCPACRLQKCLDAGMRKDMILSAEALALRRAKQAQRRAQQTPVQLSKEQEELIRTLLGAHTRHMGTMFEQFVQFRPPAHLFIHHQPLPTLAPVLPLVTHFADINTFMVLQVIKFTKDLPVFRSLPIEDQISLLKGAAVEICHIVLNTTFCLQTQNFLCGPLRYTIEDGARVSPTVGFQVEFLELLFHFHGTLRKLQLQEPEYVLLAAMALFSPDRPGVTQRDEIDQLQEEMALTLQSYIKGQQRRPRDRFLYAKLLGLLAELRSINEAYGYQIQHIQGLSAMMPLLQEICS
Sequence of Estrogen receptor (Homo sapiens) (P03372 whole entry, looked up, the tested form may be a part): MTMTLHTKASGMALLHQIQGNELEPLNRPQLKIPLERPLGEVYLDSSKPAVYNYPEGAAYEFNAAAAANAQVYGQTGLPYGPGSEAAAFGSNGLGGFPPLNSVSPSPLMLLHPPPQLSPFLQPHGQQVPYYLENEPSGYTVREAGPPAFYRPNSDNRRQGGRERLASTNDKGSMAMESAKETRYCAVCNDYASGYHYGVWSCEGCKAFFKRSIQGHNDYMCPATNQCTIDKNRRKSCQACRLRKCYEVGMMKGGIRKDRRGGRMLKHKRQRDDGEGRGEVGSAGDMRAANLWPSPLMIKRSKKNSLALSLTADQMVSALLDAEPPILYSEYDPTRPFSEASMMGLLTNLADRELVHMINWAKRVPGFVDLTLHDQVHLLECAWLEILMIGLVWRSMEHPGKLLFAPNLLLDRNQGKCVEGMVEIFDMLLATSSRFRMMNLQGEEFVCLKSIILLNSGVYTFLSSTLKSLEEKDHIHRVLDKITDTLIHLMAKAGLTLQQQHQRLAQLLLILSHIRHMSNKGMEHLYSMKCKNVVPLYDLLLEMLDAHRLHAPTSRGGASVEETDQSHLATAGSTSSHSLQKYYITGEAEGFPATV
Sequence of X-box-binding protein 1 (Homo sapiens) (P17861 whole entry, looked up): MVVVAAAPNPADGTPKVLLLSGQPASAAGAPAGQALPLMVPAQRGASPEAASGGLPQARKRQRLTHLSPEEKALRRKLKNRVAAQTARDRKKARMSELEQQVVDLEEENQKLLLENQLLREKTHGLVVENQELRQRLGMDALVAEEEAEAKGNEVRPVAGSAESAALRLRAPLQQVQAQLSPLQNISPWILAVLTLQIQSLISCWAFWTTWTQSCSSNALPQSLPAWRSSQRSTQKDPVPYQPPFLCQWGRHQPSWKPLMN
Sequence of Oxysterols receptor LXR-beta (Homo sapiens) (P55055 whole entry, looked up, the tested form may be a part): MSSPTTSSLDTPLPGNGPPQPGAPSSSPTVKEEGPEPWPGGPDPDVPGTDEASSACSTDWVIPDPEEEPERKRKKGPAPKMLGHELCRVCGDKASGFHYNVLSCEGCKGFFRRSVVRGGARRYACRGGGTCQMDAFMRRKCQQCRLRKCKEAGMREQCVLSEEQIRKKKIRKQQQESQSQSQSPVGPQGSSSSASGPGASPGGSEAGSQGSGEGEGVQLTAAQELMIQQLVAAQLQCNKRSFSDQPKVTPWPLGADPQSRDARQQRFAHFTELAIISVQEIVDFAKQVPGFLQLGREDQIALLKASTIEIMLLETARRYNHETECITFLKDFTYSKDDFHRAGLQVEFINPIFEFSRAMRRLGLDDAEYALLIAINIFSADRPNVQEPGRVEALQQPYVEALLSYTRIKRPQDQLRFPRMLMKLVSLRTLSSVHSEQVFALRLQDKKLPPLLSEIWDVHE
Sequence of Glucocorticoid receptor (Homo sapiens) (P04150 whole entry, looked up, the tested form may be a part): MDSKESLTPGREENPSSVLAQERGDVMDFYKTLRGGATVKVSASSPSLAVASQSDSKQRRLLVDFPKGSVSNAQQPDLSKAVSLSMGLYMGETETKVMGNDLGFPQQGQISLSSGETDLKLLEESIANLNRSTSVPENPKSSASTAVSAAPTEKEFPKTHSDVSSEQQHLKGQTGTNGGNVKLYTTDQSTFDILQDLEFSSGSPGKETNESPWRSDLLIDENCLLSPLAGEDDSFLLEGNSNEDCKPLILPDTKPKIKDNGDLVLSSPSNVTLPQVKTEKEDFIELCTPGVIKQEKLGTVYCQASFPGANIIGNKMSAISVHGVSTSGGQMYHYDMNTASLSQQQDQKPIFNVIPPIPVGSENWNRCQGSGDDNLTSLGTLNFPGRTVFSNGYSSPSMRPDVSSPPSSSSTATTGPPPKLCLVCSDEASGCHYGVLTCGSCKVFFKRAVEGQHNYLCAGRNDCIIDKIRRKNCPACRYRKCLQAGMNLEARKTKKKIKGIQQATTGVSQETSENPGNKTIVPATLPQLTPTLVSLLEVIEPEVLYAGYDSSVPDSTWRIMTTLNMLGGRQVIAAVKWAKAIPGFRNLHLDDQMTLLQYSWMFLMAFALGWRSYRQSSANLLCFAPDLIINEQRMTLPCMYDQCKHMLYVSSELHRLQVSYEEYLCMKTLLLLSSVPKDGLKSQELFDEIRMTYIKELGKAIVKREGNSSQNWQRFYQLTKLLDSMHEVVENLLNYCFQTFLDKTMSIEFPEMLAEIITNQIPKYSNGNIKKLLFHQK
Sequence of Bile acid receptor (Homo sapiens) (Q96RI1 whole entry, looked up, the tested form may be a part): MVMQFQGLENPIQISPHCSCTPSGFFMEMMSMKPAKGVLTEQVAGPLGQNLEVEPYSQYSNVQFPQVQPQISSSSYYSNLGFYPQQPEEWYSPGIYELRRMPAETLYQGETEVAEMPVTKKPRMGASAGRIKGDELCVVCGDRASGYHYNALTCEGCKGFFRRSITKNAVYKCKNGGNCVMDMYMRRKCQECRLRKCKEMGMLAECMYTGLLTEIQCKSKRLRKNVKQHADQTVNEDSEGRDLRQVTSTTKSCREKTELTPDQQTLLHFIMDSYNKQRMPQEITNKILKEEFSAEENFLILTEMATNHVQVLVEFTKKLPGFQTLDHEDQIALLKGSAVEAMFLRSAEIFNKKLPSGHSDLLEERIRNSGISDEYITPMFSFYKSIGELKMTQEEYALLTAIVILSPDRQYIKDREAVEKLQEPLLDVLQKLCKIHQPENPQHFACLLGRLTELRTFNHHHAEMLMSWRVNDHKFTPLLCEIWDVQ

CN(C)c1ccc(N=NS(=O)(=O)O)cc1
not listed: [8] | [9] | [10]
inactive: all other assays above

Cc1ccc(O)cc1
inactive: [1] | [2] | [3] | [6]

Cc1ccc(S(=O)(=O)O)cc1C
inactive: [1] | [2] | [3] | [8] | [4] | [9]

CC(C)(O)c1coc(S(=O)(=O)NC(=O)Nc2c3c(cc4c2CCC4)CCC3)c1
active: [2] 44.5 µM
not listed: [4] | [8] | [10]
inactive: all other assays above

Clc1nc(Cl)c(Cl)c(Cl)c1Cl
inactive: [1] | [2] | [3] | [4] | [9] | [5]

CC(C)CCO
not listed: [3] | [6] | [10]
inactive: all other assays above

O=C(O)CC(O)C(=O)O (stereo not given)
inactive: [1] | [2] | [3] | [4]

On1ccccc1=S
inactive: [1] | [2]

COc1ccc(-n2nc(C(F)F)cc2-c2ccc(S(C)=O)cc2)cc1 (stereo not given)
not listed: [3] | [5] | [10]
inactive: all other assays above

O=C(O)CCN(C1(C(=O)NO)CCCC1)S(=O)(=O)c1ccc(Oc2ccc(F)cc2)cc1
inactive: [1] | [2] | [3] | [9]

Nc1nc2ncc(CNc3ccc(C(=O)N[C@@H](CCC(=O)O)C(=O)O)cc3)nc2c(=O)[nH]1
not listed: [8] | [10]
inactive: all other assays above

CC(C)CCCCCCCOC(=O)CCCCC(=O)OCCCCCCCC(C)C
not listed: [7] | [8] | [10]
inactive: all other assays above

Cc1c(-c2cccnc2)c2ccccc2n1CCCCC(=O)O
not listed: [5] | [6] | [8]
inactive: all other assays above

CCCCCCCCCCCCc1ccccc1
inactive: [1] | [2] | [3]

Cc1ccc(N)cc1O
inactive: [1] | [2] | [3] | [8] | [6]

O=C(OC[C@H]1O[C@@H](OC(=O)c2cc(O)c(O)c(OC(=O)c3cc(O)c(O)c(O)c3)c2)[C@H](OC(=O)c2cc(O)c(O)c(OC(=O)c3cc(O)c(O)c(O)c3)c2)[C@@H](OC(=O)c2cc(O)c(O)c(OC(=O)c3cc(O)c(O)c(O)c3)c2)[C@@H]1OC(=O)c1cc(O)c(O)c(OC(=O)c2cc(O)c(O)c(O)c2)c1)c1cc(O)c(O)c(OC(=O)c2cc(O)c(O)c(O)c2)c1
inactive: [1] | [2] | [3] | [4] | [7]

CCOC(=O)COc1ccc2c(c1)CC(NCC(O)c1cccc(Cl)c1)CC2 (stereo not given)
inactive: [1] | [2] | [3] | [9]
active: [8] 47.1 µM

CCNc1ccccc1
inactive: [1] | [2] | [3] | [4] | [5]

COc1cccc(-c2ccc(/C=C\CN3CCCCCC3)cc2Cl)c1
active: [2] 6.94 µM
not listed: [4] | [5]
inactive: all other assays above

C[C@](N)(Cc1ccc(O)c(O)c1)C(=O)O
inactive: [1] | [2] | [3]
